From the supplement of paper PMC10723795 come the findings set out here.

± gives the standard deviation of the averaged measurements.

This test concerns CHON-002. Description: nucleolar normality score relative to DMSO (fraction of DMSO control); RPE1 is a non-cancer human cell line; higher = more normal nucleoli (less nucleolar stress). As to the method:
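Selected screen hits were validated in hTERT lines (BJ5TA, CHON-002, RPE1) and cancer lines (DLD1, HCT116). Cells were immunostained for nucleolin and UBF and the nucleolar normality score was measured per field of view, with 4 fields per drug. Scores are normalized to each cell line's own DMSO control. Dose and time are not stated for this panel.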
`CC[C@@]1(O)C(=O)OCc2c1cc1n(c2=O)Cc2cc3ccccc3nc2-1` [Camptothecin] gave a nucleolar normality score of 0.38 ± 0.047.
